Source: PubChem BioAssay
Wnt bcat act: Wnt/beta-catenin pathway activators, primary screen, cell-based, plate reader, single point. Wnt/beta-catenin reporter cell assay, activator. activation, % at 9.35 µM. AID 743398, 2014. actives 1.2% (n = 300,000); in the data active = activation above about 30%, passing the limit was not always enough; inconclusive = no clear call, values can overlap the other calls;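 also: 0% = neutral control wells and 100% = positive control wells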
Vif inh: HIV Vif self-association inhibitors, primary screen, imaging, HEK293T, single point; HEK293T cells, Vif self-association by quenched fluorescence, 24 h; inhibition, % at 7.49 µM; actives 0.35% (n = 340,000); AID 602346, 2012; in the data active = inhibition above about 50%, passing the limit was not always enough; inconclusive = no clear call, values can overlap the other calls; inactive = below about 31%
Glyco luc inh: increase of ERlucT glycosylation luciferase signal, primary screen, N-linked glycosylation inhibitor project, D54 ERlucT cells, luminescence, set 2; AID 588692, 2011; actives 0.23% (n = 360,000); D54 ERlucT glycosylation luciferase reporter, 24 h; percent of 100 nM tunicamycin response; reporter increase, % at 12.5 µM;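 active = mean luciferase reporter signal, scaled so untreated is 0 and the glycosylation-blocking control 100, at or above a set limit in every replicate; inconclusive = mean reaches the limit but not every replicate does; inactive = mean below the limit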;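 also: luciferase carries N-glycosylation sites so blocking glycosylation raises the light; 0% = median of neutral control wells and 100% = median of 100 nM tunicamycin wells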
PfHsp90 set2: growth inhibition of PfHsp90-expressing yeast, primary screen, antimalarial PfHsp90 inhibitor project, S. cerevisiae, BacTiter-Glo luminescence, single point, set 2 | AID 504621, 2011 | inhibition, % at 9.4 µM | actives 0.32% (n = 310,000) | BacTiter-Glo ATP, 48 h; yeast lacking PDR1 and PDR3 efflux regulators;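 active = every replicate shows inhibition above about 80%, whatever the replicate mean, limit read from the data; inconclusive = mean inhibition reaches the set limit but some replicate falls short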;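 also: 0% = DMSO neutral controls and 100% = 20 µM radicicol positive controls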
esBAF inh: Bmi1 luciferase reporter increase in mESCs, primary screen, esBAF inhibitor project, mouse ES cells, Bmi1 luciferase knock-in, single point. 24 h; 100% = twice the neutral-well signal. actives 2% (n = 350,000). reporter increase, % at 12.5 µM. AID 602393, 2012; in the data active = activation above about 40%; inconclusive = no clear call, values can overlap the other calls;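 also: 0% = median of the plate's neutral control wells and 100% = double that signal; a rise in the Bmi1 reporter signal indicates esBAF inhibition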
MITF TRPM1 HTS: activators of MITF-driven TRPM1 promoter reporter, primary screen, cell-based, SK-MEL-5, luciferase, single point; actives 0.75% (n = 300,000); SK-MEL-5 TRPM1-promoter luciferase, 24 h; % of positive control, neutral wells = 0; activation, % at 12.5 µM;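 active = mean activation of at least 80% with every replicate also reaching 80%; inconclusive = mean reaches 80% but some replicate falls short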;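 also: 0% = neutral control wells and 100% = parthenolide positive control wells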
* hit, by the source's call; ? = inconclusive; nt = no result shown. A selection: hits, their analogues and other compounds. The true share with any hit is near 3%.

SMILES | Wnt bcat act | Vif inh | Glyco luc inh | PfHsp90 set2 | esBAF inh | MITF TRPM1 HTS
Cc1ccc(N=Nc2c(C)[nH]n(C(N)=S)c2=O)cc1C | 12.7 | 0.4 | -4.1 | -36.0 | nt | 4.1
N#Cc1ccc(CNC(=O)N2CCOCC2)cc1 | nt | -11.1 | nt | 1.6 | -0.6 | nt
CCc1nnc(NC(=O)CSc2nnc3c(n2)[nH]c2ccccc23)s1 | 0.4 | -0.6 | 1.4 | -3.3 | nt | -5.5
O=C(Nc1ccc2c(c1)Cc1ccccc1-2)c1cccnc1 | 14.9 | -3.9 | -0.8 | 19.4 | 64.4* | ?
O=C(Nc1nccs1)c1ccc(Br)cc1 | 12.1 | -35.5 | -1.9 | 9.3 | 43.1* | ?
CCOC(=O)c1cnc2c(ccc3ccccc32)c1N | 10.3 | -3.9 | -2.1 | 5.8 | 45.4* | nt
CN1CCCC1CCNc1ccc2oc3ccccc3c(=O)c2c1 (stereo not drawn) | 2.8 | nt | nt | nt | nt | nt
COc1ccc(/C=C/C(=O)c2ccc(C(=O)/C=C/c3ccc(OC)c(OC)c3)cc2)cc1OC | -13.3 | -5.9 | 14.6 | -8.2 | 8.2 | -10.8
COc1ccc(NC(=S)N(CCCN2CCOCC2)C(C)c2cc3ccccc3o2)cc1 (stereo not drawn) | 0.0 | 14.2 | 0.1 | 18.9 | 12.6 | 10.2
CNc1ccccc1C(=O)OCC(=O)c1ccc(F)cc1 | 3.9 | 2.0 | 2.4 | -20.1 | nt | 2.3
N#C/C(=C\c1ccccn1)c1ccccn1 | 17.0 | -10.5 | 13.5 | 1.7 | 18.3 | -3.9
Cc1ccc(C(=O)NC2=NCCS2)cc1Cl | nt | -0.7 | -5.2 | 7.0 | 4.7 | nt
Cc1c(C(=O)NCc2cccs2)oc2ccc(S(=O)(=O)N3CCOCC3)cc12 | -3.7 | 16.3 | -1.2 | 27.6 | -0.5 | 4.6
Cc1cc(C)n(CCc2nc(-c3ccc(-c4ccccc4)cc3)cs2)n1 | 19.9 | -6.0 | -2.2 | -6.3 | 69.7* | 43.8
COc1cc(/C=C2/C(=N)N3C=CSC3=NC2=O)ccc1OCCOc1ccc(NC(C)=O)cc1 | -3.8 | 60.6* | 0.0 | 5.8 | nt | 69.8
Cc1noc(C)c1NC(=O)NCC[C@@H]1CC[C@@H](NC(=O)c2ccc(F)cc2)[C@H](CO)O1 | nt | nt | nt | nt | 0.9 | nt
Cc1ccc(C)c(S(=O)(=O)NC(C)C(=O)Nc2ccc(-c3nc4ccccc4s3)cc2)c1 (stereo not drawn) | 13.5 | -6.1 | -0.7 | nt | 51.6* | 50.4
O=C(Nc1ccc2nc(-c3cccs3)[nH]c2c1)c1ccco1 | nt | nt | -1.6 | -8.6 | 83.0* | 102.5*
Cc1cc(NC(CC(C)C)C(=O)O)nc(Cc2ccccc2)n1 (stereo not drawn) | nt | nt | 1.1 | -9.4 | -6.4 | -5.8
O=C1c2ccccc2S(=O)(=O)N1CC1CC(c2ccc(Cl)cc2)=NO1 (stereo not drawn) | 45.6* | -3.9 | 0.3 | 26.4 | nt | 31.7
CCNC(=O)[C@@H]1[C@@H](CO)[C@@H]2Cn3c(ccc(-c4ccccc4)c3=O)[C@@H]2N1C(=O)C1CCCC1 | nt | nt | nt | nt | 1.0 | nt
O=C(Nc1ccc(Cl)cc1C(F)(F)F)c1ccc(Cl)cc1 | ? | 23.2 | 0.3 | -10.9 | 48.6* | 61.7
CC(=O)Nc1ccc(S(=O)(=O)NCc2cn3c(C)csc3n2)cc1 | 0.7 | -4.8 | 2.1 | -26.0 | -4.6 | -3.3
CCCc1ccc(Oc2cc(Cl)nc(N)n2)cc1 | 10.8 | 3.6 | 1.5 | -7.6 | nt | 27.4
CNc1ncc(C(=O)c2ccc(Cl)c(Cl)c2)s1 | nt | -1.3 | -2.9 | -44.0 | 77.1* | nt
SMILES | Wnt bcat act | Vif inh | Glyco luc inh | PfHsp90 set2 | esBAF inh | MITF TRPM1 HTS
c1ccc(-c2nc(-c3ccco3)cs2)nc1 | 2.7 | -5.2 | -1.2 | -5.0 | 34.2 | 91.3*
CC(CNC(=O)COc1ccccc1)OC(=O)Nc1cccc(Cl)c1 (stereo not drawn) | -1.8 | -10.1 | 1.9 | -3.0 | -6.6 | 8.7
CCn1c(=O)c2cc(C(=O)NCCOC)sc2c2ccccc21 | 1.1 | nt | 13.0 | 7.7 | 2.2 | -5.0
COc1ccc(CNC(=O)C2CC(c3cccc([N+](=O)[O-])c3)=NO2)cc1 (stereo not drawn) | 16.2 | nt | 4.5 | -6.9 | 54.0* | 48.8
Cc1ccc(C(=O)COC(=O)c2cccc(O)c2)s1 | 39.5* | -12.0 | -0.3 | 1.9 | 62.5* | 53.5
CCC(=O)Nc1ccc2c(c1)C(=O)N(C)C[C@@H](OC)[C@H](C)CN(C(=O)Cc1ccccn1)[C@@H](C)CO2 | nt | nt | nt | nt | -4.6 | nt
O=C(NCc1ccc(Cl)cc1)c1cnn2ccccc12 | 9.4 | -11.7 | -4.2 | -3.4 | 59.8* | 95.9*
COc1ccc(CCNC2=C(Cl)C(=O)N(CCc3ccccc3)C2=O)cc1OC | 1.7 | -15.4 | -2.9 | 10.6 | nt | 0.2
O=C(O)c1cccc(NN=C2c3ccccc3-c3ccccc32)c1 | 0.1 | 5.0 | 1.6 | 105.7* | nt | 16.2
C=CCn1c(-c2cccs2)nc2nc3ccccc3nc21 | 3.9 | -9.9 | 2.3 | 13.9 | 46.5* | 9.4
O=[N+]([O-])c1ccc(NC(c2ccccc2)c2ccc3cccnc3c2O)cc1 (stereo not drawn) | -4.8 | 9.3 | -11.2 | 112.5* | -66.5 | -74.0
Cc1ccc(OCC(=O)Nc2ccc(O)c(-c3nc4ccccc4o3)c2)cc1 | -8.6 | 3.8 | 0.8 | -33.6 | 54.1* | -45.5
CCOc1ccc(-n2c(SC)nc3c(c2=O)SCC3)cc1 | nt | -3.0 | -0.1 | 12.0 | -2.9 | -4.2
Cc1ccc(C(=O)Nc2ccc(N3CCOCC3)nc2)cc1 | 14.7 | 0.3 | 2.9 | 0.8 | 14.8 | nt
c1ccc(CNc2ncnc3c2oc2ccccc23)nc1 | 56.4* | -13.7 | -2.0 | -30.5 | 65.3* | 44.9
O=C(N/N=C/c1ccc(Cl)cc1)c1ccc2c(c1)OCO2 | 17.8 | -5.8 | 13.2 | -10.4 | 63.1* | 46.4
COc1cccc(CNC(=S)Nc2ccc(Cl)cc2C)c1 | -1.4 | 23.0 | -2.0 | -8.6 | -13.1 | 0.1
O=C1c2cccc3c([N+](=O)[O-])ccc(c23)C(=O)N1c1ccc(Cl)cn1 | nt | -2.2 | -15.9 | 4.1 | -2.1 | -32.3
Cc1cc(C)c2c(n1)sc1c(=O)n(CC(=O)c3ccccc3)cnc12 | ? | -0.2 | -1.0 | 1.2 | 46.7* | nt
CC(=O)c1cc(CC=C(C)C)c(O)c(CC=C(C)C)c1O | nt | 63.6* | -4.0 | 49.3 | -7.9 | nt
Cn1c2ccccc2c2cnn(CC(=O)Nc3ccccc3Br)c(=O)c21 | 0.2 | -15.0 | 0.9 | 10.0 | nt | -4.4
CCn1c(SCc2nc3ccccc3s2)nnc1-c1ccccc1 | nt | -0.3 | -0.7 | 2.6 | 45.7* | 6.4
Cn1cccc1C(=O)C(=O)Nc1cc(Cl)cc(Cl)c1 | 7.2 | -18.7 | 1.6 | -18.8 | 49.0* | 46.1
